# Reference: PubChem BioAssay AID2104 (National Center for Advancing Translational Sciences (NCATS), 2010)
# Inconclusive results are not listed. Activity calls are given as the source filed them. Calls come from the whole dose curve.
# Target: Thyrotropin receptor (Homo sapiens) (UniProt P16473)
# Experiment: Secondary Concentration-Response Assay for Agonists of the Thyroid Stimulating Hormone Receptor: ELISA Activity Detection
# Conditions: HEK293-TSHR cells, cAMP ELISA luminescence, 1 h
# Description: NIH Chemical Genomics Center [NCGC] NIH Molecular Libraries Screening Centers Network [MLSCN] MLSCN Grant: 1 X01 MH080680-01 PI Name: Dr. Marvin Gershengorn, NIH NCGC Assay Overview: Confirmation of Thyroid Stimulating Hormone Receptor Agonists TSH is an alpha/beta heterodimeric glycoprotein hormone secreted from the anterior pituitary gland which belongs to the glycoprotein hormone family. The actions of TSH are mediated by a seven-transmembrane receptor, which upon TSH binding couples preferentially to the G-alpha (s) protein (Gs), resulting in activation of adenylate cyclase and increase in cyclic adenosine 3', 5' monophosphate (cAMP). The TSH receptor (THSR) is mainly expressed in thyroid follicular cells and regulates their growth and function. Recombinant TSH is used to activate TSHR in patients with thyroid cancer receiving thyroid hormone suppression therapy and to screen for residual tumor after surgery, but it is expensive and must be administered intramuscularly. An orally active small molecule TSHR agonist would serve as an invaluable research tool for studying TSHR pharmacology and physiology, and would have multiple advantages in therapeutic settings. However, no selective small molecule agonist of the TSH receptor exists, and no small molecule screen for TSHR agonists has ever been reported. A confirmatory assay of putative TSHR agonists was conducted on a HEK 293 cell line stably expressing the TSHR, using an orthogonal detection technology to measure cAMP stimulation: an ELISA based cAMP competition assay using cAMP-Screen Direct System (Applied Biosystems, Foster City , CA).
# NCGC Assay Protocol Summary: HEK 293 cells expressing TSHR were cultured for 24 h before incubation for 1 h in serum-free DMEM containing 1 mM 3-isobutyl-1-methylxanthine (IBMX) (SIGMA) and small molecule ligands in a humidified 5% CO2 incubator at 37C. Following aspiration of the medium, cells were lysed using lysis buffer of the cAMP-Screen DirectTM System (Applied Biosystems). The cAMP content of the cell lysate was determined using the method described in the manufacturer#s protocol. An enzyme substrate with a luminescent enhancer generates glow light emission kinetics. Light signal intensity, which is inversely proportional to the cAMP level in the sample, is measured in a luminometer (Perkin Elmer, 1420 Multilabel, Victor 3) for 3 seconds/well 30 min after substrate addition. Potencies (i.e., EC50) of the ligands were obtained from dose-response curves by data analysis with GraphPad Prism 4 software for Windows.
# Chain of Thyrotropin receptor (Homo sapiens) (P16473 whole entry, looked up): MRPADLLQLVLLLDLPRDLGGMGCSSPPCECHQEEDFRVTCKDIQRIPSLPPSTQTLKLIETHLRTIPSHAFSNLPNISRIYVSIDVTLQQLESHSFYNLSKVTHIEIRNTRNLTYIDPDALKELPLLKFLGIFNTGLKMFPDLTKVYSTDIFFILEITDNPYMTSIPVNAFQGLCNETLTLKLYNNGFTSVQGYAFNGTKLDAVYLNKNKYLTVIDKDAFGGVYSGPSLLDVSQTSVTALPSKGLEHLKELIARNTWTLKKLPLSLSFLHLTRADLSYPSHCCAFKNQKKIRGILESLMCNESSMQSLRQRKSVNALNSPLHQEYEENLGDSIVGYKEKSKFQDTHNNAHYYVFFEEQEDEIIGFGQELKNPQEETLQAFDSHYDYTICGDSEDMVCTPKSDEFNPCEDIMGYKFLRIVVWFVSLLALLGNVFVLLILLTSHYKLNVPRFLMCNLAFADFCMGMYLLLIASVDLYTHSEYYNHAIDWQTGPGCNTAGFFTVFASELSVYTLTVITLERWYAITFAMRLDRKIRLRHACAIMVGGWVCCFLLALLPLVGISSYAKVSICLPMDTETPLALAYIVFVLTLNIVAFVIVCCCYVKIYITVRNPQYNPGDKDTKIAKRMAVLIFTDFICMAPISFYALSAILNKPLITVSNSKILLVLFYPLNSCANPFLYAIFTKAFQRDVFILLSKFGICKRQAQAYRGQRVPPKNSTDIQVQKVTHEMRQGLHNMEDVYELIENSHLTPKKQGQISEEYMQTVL
SMILES,Potency,outcome
COc1ccc(C2Nc3ccccc3C(=O)N2Cc2ccccc2)cc1CSc1ccc(NC(C)=O)cc1 (stereo unspecified),80 nM (active),–
COc1ccc(C2Nc3cccc(NS(C)(=O)=O)c3C(=O)N2Cc2ccccc2)cc1COc1ccc(NC(C)=O)cc1 (stereo unspecified),980 nM (active),–
O=C1c2ccccc2NC(c2ccccc2)N1Cc1ccco1 (stereo unspecified),–,inactive
COCc1cc(C2Nc3ccccc3C(=O)N2Cc2ccccc2)ccc1OC (stereo unspecified),–,inactive
CCCCN1C(=O)c2ccccc2NC1c1ccc(OC)c(COc2ccc(NC(C)=O)cc2)c1 (stereo unspecified),830 nM (active),–
COc1ccc(C2Nc3cccc(F)c3C(=O)N2Cc2ccccc2)cc1COc1ccc(NC(C)=O)cc1 (stereo unspecified),280 nM (active),–
COc1ccc(C2Nc3ccccc3C(=O)N2Cc2ccco2)cc1COc1ccccc1 (stereo unspecified),–,inactive
COc1ccc(C2Nc3ccccc3C(=O)N2Cc2ccccc2)cc1COc1ccc(NC(C)=O)cc1 (stereo unspecified),290 nM (active),–
COc1ccc(C2Nc3ccccc3C(=O)N2Cc2ccccc2)cc1COc1ccc(C#N)cc1 (stereo unspecified),–,inactive
COc1ccc(C2Nc3ccccc3C(=O)N2CCCN(C)C)cc1COc1ccc(NC(C)=O)cc1 (stereo unspecified),–,inactive
COc1ccc(C2NC(=O)c3ccccc3N2)cc1COc1ccc(NC(C)=O)cc1 (stereo unspecified),–,inactive
COc1ccc(C2Nc3ccccc3C(=O)N2CCc2ccccc2)cc1COc1ccc(NC(C)=O)cc1 (stereo unspecified),430 nM (active),–
COc1ccc(C2Nc3ccc(O)cc3C(=O)N2Cc2ccccc2)cc1COc1ccc(NC(C)=O)cc1 (stereo unspecified),330 nM (active),–
COc1ccc(-c2nc3cccc(O)c3c(=O)n2Cc2ccccc2)cc1COc1ccc(NC(C)=O)cc1,550 nM (active),–
COc1ccc(C2Nc3ccccc3C(=O)N2CCO)cc1COc1ccc(NC(C)=O)cc1 (stereo unspecified),–,inactive
COc1ccc(C2Nc3cccc(O)c3C(=O)N2Cc2ccccc2)cc1COc1ccc(NC(C)=O)cc1 (stereo unspecified),90 nM (active),–
COc1ccc(C2Nc3cccc(O)c3C(=O)N2Cc2ccccc2)cc1 (stereo unspecified),–,inactive
COc1ccc(-c2nc3ccccc3c(=O)n2Cc2ccccc2)cc1COc1ccc(NC(C)=O)cc1,960 nM (active),–
COc1ccc(C2Nc3cccc(O)c3C(=O)N2Cc2ccccc2)cc1CSc1ccc(NC(C)=O)cc1 (stereo unspecified),18 nM (active),–
COc1ccc(C2Nc3ccccc3C(=O)N2Cc2ccccc2)cc1COc1cccc(F)c1 (stereo unspecified),–,inactive
COc1ccc(-c2nc3ccccc3c(=O)n2Cc2ccco2)cc1COc1ccc(NC(C)=O)cc1,930 nM (active),–
